In ChEMBL document CHEMBL3433997, “St. Jude Leishmania screening dataset” (2016):

Assays:
Format in all cases: functional
[1] = molecular target: Solute carrier family 2, facilitated glucose transporter member 1 (Homo sapiens) (UniProt P11166); experiment: ST_JUDE_LEISH: Cytotoxicity at 2uM final concentration against transgenic Leishmania Mexicana promastigotes LmGLUT1 that are glucose transport deficient and complemented with the human glucose transporter GLUT1. Activity is measured by DNA content using SYBR green in vitro
Sequence of Solute carrier family 2, facilitated glucose transporter member 1 (Homo sapiens) (P11166 whole entry): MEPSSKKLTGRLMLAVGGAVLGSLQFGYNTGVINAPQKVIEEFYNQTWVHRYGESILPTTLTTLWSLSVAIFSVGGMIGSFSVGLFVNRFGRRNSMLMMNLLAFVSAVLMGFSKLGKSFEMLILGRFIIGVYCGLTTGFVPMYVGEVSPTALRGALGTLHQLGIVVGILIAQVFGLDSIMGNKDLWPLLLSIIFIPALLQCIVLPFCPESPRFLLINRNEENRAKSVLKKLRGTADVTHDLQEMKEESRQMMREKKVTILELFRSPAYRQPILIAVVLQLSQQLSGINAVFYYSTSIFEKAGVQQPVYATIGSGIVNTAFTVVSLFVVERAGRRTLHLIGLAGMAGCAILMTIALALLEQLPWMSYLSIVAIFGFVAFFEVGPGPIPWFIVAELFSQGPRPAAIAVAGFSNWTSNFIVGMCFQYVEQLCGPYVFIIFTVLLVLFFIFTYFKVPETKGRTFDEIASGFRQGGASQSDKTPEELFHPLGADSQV

[2] = molecular target: Hexose transporter 1 (Plasmodium falciparum) (UniProt O97467); experiment: ST_JUDE_LEISH: Cytotoxicity at 2uM final concentration against transgenic Leishmania Mexicana promastigotes LmPfHT that are glucose transport deficient and complemented with the Plasmodium falciparum hexose transporter. Activity is measured by DNA content using SYBR green in vitro
[3] = molecular target: Glucose transporter (Leishmania mexicana) (UniProt O61059); experiment: ST_JUDE_LEISH: Cytotoxicity at 2uM final concentration against transgenic Leishmania Mexicana promastigotes LmGT2 that are glucose transport deficient and complemented with the L. Mexicana glucose transporter 2. Activity is measured by DNA content using SYBR green in vitro

SMILES | inhibition [1] [%] | inhibition [2] [%] | inhibition [3] [%]
O=C(C=Cc1ccc(Cl)c(Cl)c1)NCCCCCN1CCCC(CCCNC(=O)c2sc3ccccc3c2Cl)C1 (centres undefined) | 2.3 | 1.22 | -0.49
CC(C)CCN(Cc1cncn1Cc1ccccc1F)C(=O)c1cncc(-c2ccccc2)c1 | 2.26 | 5.35 | 3.59
COc1ccc(Nc2nc(NC3CCCC3)cc(-c3ccc(OC)cc3)n2)cc1 | -0.76 | 0.56 | -0.75
O=C(/C=C/c1ccc(Cl)c(Cl)c1)NC1CCC(CN2CCC(c3nc4cccnc4[nH]3)CC2)CC1 (centres undefined) | 1.77 | 2.5 | -2.89
CCCN(Cc1ccc(C)cc1)Cc1cc(=O)c2cc(Cl)ccc2[nH]1 | 9.14 | 10.5 | 9.04
Cc1[nH]c(C)c(-c2ccc(-c3ccc(OC(F)(F)F)cc3)nc2)c(=O)c1Cl | -0.94 | -0.29 | 0.22
CC(C)NCc1ccc(-c2cccc(NC(=O)c3ccc(F)cc3)c2)cc1 | 6.57 | 9.15 | 6.89
CCCCCCCCCc1c(C)[nH]c2ccccc2c1=O | -1.28 | 2.65 | 2.28
COc1ccc(CCNCCCCCCNCCc2ccc(Cl)c(Cl)c2)cc1OC | 4.21 | 3.9 | 3.76
Fc1cccc(Nc2nc(NCc3ccc(OCc4ccccc4)cc3)nc(Nc3cccc(F)c3)n2)c1 | 11.8 | 9.09 | 8.22
CCOC(=O)N[C@@H]1CN[C@@H](C#Cc2cc3c(Nc4ccc(OCc5cccc(F)c5)c(Cl)c4)ncnc3s2)C1 | -1.82 | 0.54 | 0.09
COc1ccc2nccc(N(C)CC3(O)CCN(CCc4ccc5c(c4)NC(=O)CS5)CC3)c2n1 | 6.99 | 6.89 | 6.32
CC1CN(c2ccc3occ(C(=O)Nc4ccc(-c5ccncc5)c(Cl)c4)c3c2)CC(C)N1C (centres undefined) | 5.54 | 3.33 | 1.93
COc1cc(NC(=O)c2ccc3c(=O)n(Cc4ccccc4)c(=S)[nH]c3c2)cc(OC)c1OC | 5.79 | 7.58 | 7.73
O=C(NC1CCC1)C1CCN(C(c2ccc(Cl)cc2)c2ccc(Cl)cc2)CC1 | -0.62 | 1.93 | -0.82
CC1(C)NC(N)=NC(=N)N1OCCCOc1c(Cl)cc(Cl)cc1Cl | -1.14 | 0.14 | -2.41
CC(C)N1CCN(CCCCNc2c3ccccc3nc3ccccc23)CC1 | 33 | 41 | 22.3

SMILES | inhibition [1] [%] | inhibition [2] [%] | inhibition [3] [%]
COC(=O)c1ccc(C2OC3(C(=O)c4ccccc4C3=O)C(OC)=C2Cl)cc1C(C)=O (centres undefined) | -2.44 | -0.79 | -0.7
NCc1ccc(-c2cccc(CNC3CCN(Cc4ccccc4)CC3)c2)cc1 | 5.2 | 5.95 | 3.72
O=C(Nc1ccc([N+](=O)[O-])cc1Cl)c1cc(Br)cc(Cc2ccccc2)c1O | 3.27 | 3.32 | 2.81
O=S(=O)(NC1=NCCC1)c1cccc(Nc2nc(C(F)(F)F)nc3ccccc23)c1 | -1.06 | -1.27 | -3.08
Cc1cc(-c2cccc(CNCCc3ccc(Cl)cc3)c2)cnc1N | 6.5 | 6.59 | 7.77
N#Cc1ccc(-c2ccc3nc(N4CCCN(C5CCC5)CC4)ccc3c2)cc1 | 6.14 | 7 | 6.34
CN(C)C(=O)n1cnc(S(=O)(=O)N(C)c2ccc(Cl)cc2)n1 | 5.67 | 6.99 | 4.38
COc1ccc2c(c1)OC(C)(C)CC2=NOS(=O)(=O)c1ccc(C)cc1 | 2.81 | 0.98 | 2
CCCCn1c(Sc2ccc(C#N)c([N+](=O)[O-])c2)nnc1-c1cccc(Cl)c1 | 4.8 | 6.03 | 5.83
CC(C)c1sc(N2CCCCC2)nc1C(=O)Nc1ccc(F)cc1C(F)(F)F | 2.82 | 0.82 | 2.35
COc1ccc(CCNCCCCCCNCCc2ccc(Cl)c3ccccc23)cc1OC | 0.11 | 0.21 | 2.66
COc1ccc2ncc(F)c([C@@H](O)CN3CCC(NCc4cc5c(cn4)OCS5)CC3)c2c1 | 5.71 | 1.41 | 4.52
Clc1ccc(/N=C(/NCCCCCCCN/C(=N\c2ccc(Cl)cc2)Nc2ccc(Cl)cc2)Nc2ccc(Cl)cc2)cc1 | 0.4 | 1.89 | -1.85
CCOC(=O)CC[C@@H](NC(=O)c1ccc(NCc2ccc3ccc4nc(C)[nH]c(=O)c4c3c2)cc1F)C(=O)N[C@@H](Cc1c[nH]c2ccccc12)C(=O)OCC | 1.56 | 1.89 | 3.35
N=C(N)Nc1ccc(OCCCCCOc2ccc(NC(=N)N)cc2)cc1 | 13.7 | 20.2 | 0.71
COc1cc(-c2cc3cc(Cl)c(Cl)cc3[nH]2)ccc1C(=O)NC1CCN(Cc2ccccc2)CC1 | 4.58 | 2.67 | 3.54
